One may read the viability as a read-out of living cells in per cent, often relative to untreated cells.

The values below come from PubChem BioAssay (NCATS).

For test [1], the target named is Cellular tumor antigen p53 (Homo sapiens) (UniProt P04637). Put plainly: Primary qHTS for small molecule compounds that upregulate eGFP-tagged delta133p53alpha (in N-terminal) cells. (AID 2060322).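 For activation: series mostly up to about 56 µM; 0% = DMSO vehicle and 100% = reference activator.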 Note: nearly all actives have a fitted effect of over 75% in size. Note: potency is the fitted concentration of half-maximal effect. The note with it: NCI-H358 eGFP-delta133p53alpha fluorescence, 24 h; activation: hits give high values. Put shortly: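 NCI-H358 cells pre-induced 24 h with 10 ng/ml doxycycline to express N-terminal eGFP-delta133p53alpha, then dosed 24 h at 37C without doxycycline; fixed, Hoechst-stained, GFP intensity by laser scanning cytometry, normalized to DMSO (0%) and 57.5 uM 5-azacytidine (100%).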
In general terms: Quantitative high-throughput screening tests each substance at several concentrations.

The target in test [2] is Aldehyde dehydrogenase, mitochondrial (Homo sapiens) (UniProt P05091). Put plainly: qHTS for Inhibitors of the Aldehyde Dehydrogenase Family (ALDH2) Confirmatory screens (AID 2061303; active = well fitted inhibition curve with a large enough effect; title and protocol of this record describe different tests; note: nearly all actives have a fitted effect of over 45% in size; note: potency is the fitted concentration of half-maximal effect; for activity change, negative = inhibition: % is set by controls: 0 for no effect and ±100 for the full control effect).
The target is the same in test [3]. Put plainly: qHTS for Inhibitors of the Aldehyde Dehydrogenase Family (ALDH2) Primary screen (AID 2061308).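 Note: plate controls were vehicle for no effect and reference inhibitor for full effect; nearly all actives have a fitted effect of over 55% in size.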
For test [4], the target named is Retinal dehydrogenase 2 (Homo sapiens) (UniProt O94788). The test can be described thus: qHTS for Inhibitors of the Aldehyde Dehydrogenase Family (ALDH1A2) Confirmation screens (AID 2061314). For activity, negative = inhibition: % is set by controls: 0 for no effect and ±100 for the full control effect. Note: nearly all actives have a fitted effect of over 65% in size. Note: potency is the fitted concentration of half-maximal effect.
Test [5] deals with Retinaldehyde dehydrogenase 3 (Homo sapiens) (UniProt P47895). Put plainly: qHTS for Inhibitors of the Aldehyde Dehydrogenase Family (ALDH1A3) Primary screen (AID 2061315).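 For activity change, negative = inhibition: plate controls were DMSO vehicle for no effect and reference inhibitor for full effect.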 Note: potency is the fitted concentration of half-maximal effect.
Test [6] addresses Aldehyde dehydrogenase 1A1 (Homo sapiens) (UniProt P00352). The test can be described thus: qHTS for Inhibitors of the Aldehyde Dehydrogenase Family (ALDH1A1) Confirmatory screens (AID 2061316). For activity change, negative = inhibition: % is set by controls: 0 for no effect and ±100 for the full control effect. Note: nearly all actives have a fitted effect of over 65% in size. Note: potency is the fitted concentration of half-maximal effect.
Test [7] is described as follows: BET inhibitor-based combinations targeting novel dependencies in MECOM-rearranged (r) AML: HNT-34 cell line (AID 2202234). Note: nearly all actives have a fitted effect of over 35% in size. Note: potency is the fitted concentration of half-maximal effect. Summed up: (§1)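 Seeding density was 500 cells/well, and drug exposure lasted 48 hr under standard culture conditions. Read-out used CellTiter-Glo reagent with a 15 min room-temperature incubation before luminescence measurement; AUC and Z-AUC summarize the normalized responses.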

The nature of test [8]: BET inhibitor-based combinations targeting novel dependencies in MECOM-rearranged (r) AML: UCSD-AML1 cell line (AID 2202235).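 Note: series mostly up to about 46 µM; plate controls were DMSO vehicle wells for no effect and blank wells for full effect; nearly all actives have a fitted effect of over 40% in size.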 Summed up: as §1
Test [9] in a line: qHTS for Inhibitors of the Aldehyde Dehydrogenase Family (ALDH1A2, ALDH1A3, ALDH2, ALDH3A1) (AID 2061307). For Potency: test system not described further here; potency is the fitted concentration of half-maximal effect. For activity change, negative = inhibition: % is set by controls: 0 for no effect and ±100 for the full control effect. Note: nearly all actives have a fitted effect of over 50% in size.
The target of test [10] is Retinaldehyde dehydrogenase 3 (Homo sapiens) (UniProt P47895). Put plainly: qHTS for Inhibitors of the Aldehyde Dehydrogenase Family (ALDH1A3) Confirmatory screens (AID 2061311). Note: nearly all actives have a fitted effect of over 60% in size. Note: potency is the fitted concentration of half-maximal effect.
The nature of test [11]: BET inhibitor-based combinations targeting novel dependencies in MECOM-rearranged (r) AML: SET-2 cell line (AID 2202231).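 Note: plate controls were DMSO treated cells for no effect and wells without cells for full effect; nearly all actives have a fitted effect of over 35% in size.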 The note with it: SET-2 AML cells viability, CellTiter-Glo luminescence, 48 h; viability: hits give low values, series mostly up to about 46 µM. Put shortly:
(§2)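 Readout: CellTiter-Glo luminescence. Exposure: 48 h, 11 concentrations, 500 cells/well. Metric: AUC and within-line Z-AUC after DMSO/empty-well normalization.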

Test [12] in a line: BET inhibitor-based combinations targeting novel dependencies in MECOM-rearranged (r) AML: OCI-AML3 cell line (AID 2202232). Note: nearly all actives have a fitted effect of over 35% in size. Note: potency is the fitted concentration of half-maximal effect. The note with it: Potency: OCI-AML3 viability. Summed up:
as §2

Test [13] is described as follows: BET inhibitor-based combinations targeting novel dependencies in MECOM-rearranged (r) AML: MV-4-11 cell line (AID 2202233). Note: nearly all actives have a fitted effect of over 45% in size. Note: potency is the fitted concentration of half-maximal effect. Put shortly: as §1
Test [14] in a line: BET inhibitor-based combinations targeting novel dependencies in MECOM-rearranged (r) AML: AML-191 cell line (AID 2202236;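 note: plate controls were vehicle wells for no effect and wells without cells for full effect; nearly all actives have a fitted effect of over 35% in size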). Summed up: as §2
The nature of test [15]: BET inhibitor-based combinations targeting novel dependencies in MECOM-rearranged (r) AML: AML-194 cell line (AID 2202237;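 note: plate controls were vehicle wells for no effect and wells without cells for full effect; nearly all actives have a fitted effect of over 40% in size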). Put shortly:
as §2

The target in test [16] is Retinaldehyde dehydrogenase 3 (Homo sapiens) (UniProt P47895). Put plainly: qHTS for Inhibitors of the Aldehyde Dehydrogenase Family (ALDH1A3) Validation screen (AID 2061312). Note: nearly all actives have a fitted effect of over 45% in size. Note: potency is the fitted concentration of half-maximal effect.

Several values for one entry are separate records, joined by “and”; a condition that tells them apart may be missing. Identical values can stand only once. Inconclusive results are not listed. A number with no mark means an inactive call. Activity calls are given as the source filed them. Unless noted, calls come from the whole dose curve; as a rule, active = well fitted curve in the direction sought with a large enough effect; inconclusive = small, poorly fitted or top-dose-only effect, or another doubt; inactive = no such curve, though single readings can be large; an effect the other way counts as inactive or inconclusive.

Chain of Cellular tumor antigen p53 (Homo sapiens) (P04637 whole entry, looked up): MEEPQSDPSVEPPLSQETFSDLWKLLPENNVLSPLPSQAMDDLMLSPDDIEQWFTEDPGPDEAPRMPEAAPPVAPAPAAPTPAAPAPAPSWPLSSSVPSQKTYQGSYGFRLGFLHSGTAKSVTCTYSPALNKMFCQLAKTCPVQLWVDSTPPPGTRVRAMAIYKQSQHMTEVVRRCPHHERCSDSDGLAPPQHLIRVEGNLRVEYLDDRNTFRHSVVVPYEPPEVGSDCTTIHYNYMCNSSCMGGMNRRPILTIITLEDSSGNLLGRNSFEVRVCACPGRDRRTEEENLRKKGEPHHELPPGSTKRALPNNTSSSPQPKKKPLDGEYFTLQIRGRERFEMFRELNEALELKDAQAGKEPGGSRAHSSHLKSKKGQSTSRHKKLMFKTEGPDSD

As to `CC1=C2CC3C(CCC3(C)O)C(C)(O)CC2OC1=O` (configuration not stated), the activation in test [1] is -2.68%. Besides, the Potency entry in test [2], in test [3], in test [4], in [5] and in test [6] was “inactive” throughout.
For `C=C1C(=O)OC2C1CCC(=C)C1CC(OC(C)=O)C(=C)C12` (configuration not stated), the Potency in test [1] was 16.9 µM (active). In addition, the Potency entry in test [2], in [3] and in test [5] was “inactive” throughout.
Take `C=C1C(O)CCC2(C)CC3(OC)OC(=O)C(C)=C3CC12` (configuration not stated): in [1], the activation was -6.87%. The Potency result in test [2] and in test [5] was “inactive” throughout.
As to `COc1cc2ncc(-c3ccccc3)nc2cc1OC`, the activation in test [1] was -16.1%. Further, the Potency result in test [2], in [3] and in test [4] was “inactive” throughout.
Consider `COc1cccc(-c2ccc(NC(=O)C3=C(C(=O)O)CCC3)c(F)c2)c1`, for which, in test [1], the activation was -4.2% and -13.4%. Also, the Potency result in [2], in test [3], in test [7] and in test [8] was “inactive” in each case. For the same compound, the Potency in test [6] is 12.7 µM (active).
As to `OC[C@H]1O[C@@H](OC(CCCCc2ccc(O)cc2)CCc2ccc(O)cc2)[C@H](O)[C@@H](O)[C@@H]1O` (some centres not stated), in [1], the activation was -9.92%. Moreover, the Potency result in [9] and in test [3] was “inactive” each time.
As to `Cc1ccc(CN2CCNCC2)cc1NC(=O)CNc1ccc(F)c(F)c1`, the activation in test [1] is -12.8% and -5.25%. Further, the Potency entry in test [2], in [3], in [10], in test [5], in test [12] and in test [13] was “inactive” in each case. Moreover, the Potency entry in [7], in test [8], in [14] and in test [15] was “inactive” throughout. Further, the Potency in [6] is 12.7 µM (active). The viability in test [11] was 115%.
In the case of `O=C(OC1C=C(CO)C2C(OC3OC(CO)C(O)C(O)C3O)OC=CC12O)c1ccc(O)cc1` (configuration not stated), the activation in [1] is 12.2%. The Potency result in test [2], in [3] and in test [4] was “inactive” throughout.
Regarding `OC[C@@]1(O)CO[C@@H](OC[C@H]2O[C@@H](Oc3c[nH]c4ccccc34)[C@H](O)[C@@H](O)[C@@H]2O)[C@@H]1O`, the activation in [1] was -5.34%. The Potency entry in test [2], in test [3], in test [5] and in test [6] was “inactive” each time.
`OC[C@H]1O[C@@H](O[C@H]2[C@H](O)[C@@H](CO)O[C@@H](OCc3ccccc3)[C@@H]2O[C@@H]2OC[C@](O)(CO)[C@H]2O)[C@H](O)[C@@H](O)[C@@H]1O`: the activation in test [1] is -11.5%. The Potency result in [9] and in [3] was “inactive” throughout. Also, in test [10], the Potency is 12.3 µM (active).
Turning to `O=C(NCC(=O)N1CCCC1)Nc1ccc2ccccc2c1`, in test [1], the activation was -2.86%. Moreover, the Potency is 5.04 µM (active) in [9]; 1.01 µM (active) in [10]; 3.55 µM (active) in test [16]; 2.82 µM (active) in test [5]; 7.98 µM (active) in test [6]. Also, the Potency result in [3] is “inactive”.
For `CCN(Cc1cc(Nc2nc(C)cn3c(-c4cn[nH]c4)cnc23)sn1)C(C)(C)CO`, the Potency in [1] is 16.9 µM (active); in test [10], 12.7 µM (active); in test [4] it was 31.8 µM (active). Also, the Potency entry in [9], in test [3] and in [5] was “inactive” in each case.
On to `OC/C=C/C=C/[C@H]1Cc2cc(O)cc(O)c2O1`, for which, in test [1], the activation is 0.893%. Moreover, the Potency entry in [2], in [3] and in test [4] was “inactive” throughout.
Turning to `CC1(C)O[C@@]2(C)CC[C@@H]1C[C@@H]2OC1OC(CO)C(O)C(O)C1O` (some centres not stated), the activation in test [1] was -6.11%. The Potency entry in [2], in [3], in test [4], in test [5] and in test [6] was “inactive” throughout.
In the case of `CC(O)CCC1C(CO[C@@H]2O[C@H](CO)[C@@H](O)[C@H](O)[C@H]2O)CC(O)CC1(C)C` (some centres not stated), the activation in [1] was 5.34%. Moreover, the Potency result in test [9], in test [3] and in test [4] was “inactive” in each case. For the same compound, the Potency in test [10] is 3.92 µM (active); in test [5] it was 6.31 µM (active).
Turning to `COc1cc(C2Oc3c(OC)cc(CCCO[C@@H]4O[C@H](CO)[C@@H](O)[C@H](O)[C@H]4O)cc3C2CO)ccc1O` (some centres not stated), the activation in test [1] was -6.25%. Also, the Potency entry in [2], in test [3], in test [4], in test [5] and in test [6] was “inactive” in each case.
Regarding `C[C@@H]1O[C@@H](O[C@H]2[C@H](O[C@H]3CO[C@@H](O[C@H]4CC[C@@]5(C)C(CC[C@]6(C)C5CC[C@]57OC[C@@]8(CC[C@](C)(CO)CC85)[C@H](O)C[C@]76C)C4(C)C)[C@H](O[C@@H]4O[C@H](CO)[C@@H](O)[C@H](O)[C@H]4O)[C@H]3O)O[C@H](CO)[C@@H](O)[C@@H]2O)[C@H](O)[C@H](O)[C@H]1O` (some centres not stated), the activation in [1] was -4.58%. For the same compound, the activity change, negative = inhibition is -29.1% [at 10 µM] in test [2] and -22.4% [at 10 µM] in test [6]. Further, the Potency entry in test [3] and in test [5] was “inactive” each time. Moreover, the activity, negative = inhibition in test [4] is -8.29% [at 10 µM].
With `Cn1cc(-c2ccncc2)c(-c2ccc(OCc3ccc4ccccc4n3)cc2)n1`, the activation in test [1] is -22.8% and -12.9%. The Potency result in test [2], in test [3], in test [16], in test [4], in test [5] and in [6] was “inactive” throughout. In test [8], the Potency result is “inactive”. Also, the results for the Potency in [12], in test [13] and in test [7] were 11.8 µM (active), 5.9 µM (active) and 23.5 µM (active), respectively.
Regarding `CN1CCN(C(=O)CN[C@@H]2C[C@H]2c2ccc(OCc3ccccc3)cc2)CC1`, the activation in test [1] is 68.2%. In addition, the Potency in [2] is 14.1 µM (active); in test [10] it was 3.98 µM (active); in [16] it was 1.41 µM (active); in test [6], 20.1 µM (active).
With `C[C@@H]1O[C@@H](O[C@@H]2[C@@H](O)[C@@H](O[C@]3(CO)O[C@H](CO)[C@@H](O)[C@@H]3OC(=O)/C=C/c3ccc(O)cc3)O[C@H](CO)[C@H]2OC(=O)/C=C/c2ccc(O)cc2)[C@H](O)[C@H](O)[C@H]1O[C@@H]1O[C@@H](C)[C@H](O[C@@H]2OC[C@](O)(CO)[C@H]2O)[C@@H](O)[C@H]1O`, the activation in [1] is -2.68%. The Potency entry in [9] and in test [3] was “inactive” in each case.
On to `CC(C)=C1CC2C(CCC2(C)O)C(C)(O)CC1=O` (configuration not stated), for which the activation in [1] is 1.79%. In addition, the Potency result in [2], in test [3], in test [4] and in [5] was “inactive” throughout.
